Screens from PubChem BioAssay.
CYP2C9 act – human CYP2C9 activators, primary screen, biochemical, luminescence | recombinant CYP2C9, luciferin-H conversion; hits give high values; factor 1 = untreated enzyme, 0 = blocked | activation factor at 5 µM | actives 1.4% (n = 96,000) | AID 1024, 2008;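 active means activation factor of 2 or more for CYP2C9 at a 5 µM dose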;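 further: 0 = sulfaphenazole-blocked wells and 1 = vehicle-only wells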
CYP2C19 inhib – blockers of cytochrome P450 2C19 activity – biochemical, luminescence, ADME assay, primary screen | actives 21% (n = 96,000) | inhibition, % at 5 µM | CYP2C19 Supersomes, luciferin-H EGE luminescence, 30 min | AID 778, 2007 | P33261;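 active means CYP2C19 inhibition above a set limit at 5 µM in the primary screen, cut at about 50% in these data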;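 further: plate controls were negative control wells for no effect and 2.5 mM tranylcypromine positive control for full effect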
Cav3 T inh – Cav3.2 calcium influx blockers – cell-based, Fluo-4 calcium fluorescence, FDSS, MLSMR library, primary screen | AID 449739, 2010 | Voltage-dependent T-type calcium channel subunit alpha-1H (Homo sapiens), O95180 | B-score at 10 µM | Cav3.2-expressing cells; hits give low values | actives 4% (n = 100,000);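 active means single-dose well whose peak fluorescence ratio is a statistical outlier from its plate by either plate-standardised score or position-corrected B-score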
Target sequence (O95180 whole entry, looked up): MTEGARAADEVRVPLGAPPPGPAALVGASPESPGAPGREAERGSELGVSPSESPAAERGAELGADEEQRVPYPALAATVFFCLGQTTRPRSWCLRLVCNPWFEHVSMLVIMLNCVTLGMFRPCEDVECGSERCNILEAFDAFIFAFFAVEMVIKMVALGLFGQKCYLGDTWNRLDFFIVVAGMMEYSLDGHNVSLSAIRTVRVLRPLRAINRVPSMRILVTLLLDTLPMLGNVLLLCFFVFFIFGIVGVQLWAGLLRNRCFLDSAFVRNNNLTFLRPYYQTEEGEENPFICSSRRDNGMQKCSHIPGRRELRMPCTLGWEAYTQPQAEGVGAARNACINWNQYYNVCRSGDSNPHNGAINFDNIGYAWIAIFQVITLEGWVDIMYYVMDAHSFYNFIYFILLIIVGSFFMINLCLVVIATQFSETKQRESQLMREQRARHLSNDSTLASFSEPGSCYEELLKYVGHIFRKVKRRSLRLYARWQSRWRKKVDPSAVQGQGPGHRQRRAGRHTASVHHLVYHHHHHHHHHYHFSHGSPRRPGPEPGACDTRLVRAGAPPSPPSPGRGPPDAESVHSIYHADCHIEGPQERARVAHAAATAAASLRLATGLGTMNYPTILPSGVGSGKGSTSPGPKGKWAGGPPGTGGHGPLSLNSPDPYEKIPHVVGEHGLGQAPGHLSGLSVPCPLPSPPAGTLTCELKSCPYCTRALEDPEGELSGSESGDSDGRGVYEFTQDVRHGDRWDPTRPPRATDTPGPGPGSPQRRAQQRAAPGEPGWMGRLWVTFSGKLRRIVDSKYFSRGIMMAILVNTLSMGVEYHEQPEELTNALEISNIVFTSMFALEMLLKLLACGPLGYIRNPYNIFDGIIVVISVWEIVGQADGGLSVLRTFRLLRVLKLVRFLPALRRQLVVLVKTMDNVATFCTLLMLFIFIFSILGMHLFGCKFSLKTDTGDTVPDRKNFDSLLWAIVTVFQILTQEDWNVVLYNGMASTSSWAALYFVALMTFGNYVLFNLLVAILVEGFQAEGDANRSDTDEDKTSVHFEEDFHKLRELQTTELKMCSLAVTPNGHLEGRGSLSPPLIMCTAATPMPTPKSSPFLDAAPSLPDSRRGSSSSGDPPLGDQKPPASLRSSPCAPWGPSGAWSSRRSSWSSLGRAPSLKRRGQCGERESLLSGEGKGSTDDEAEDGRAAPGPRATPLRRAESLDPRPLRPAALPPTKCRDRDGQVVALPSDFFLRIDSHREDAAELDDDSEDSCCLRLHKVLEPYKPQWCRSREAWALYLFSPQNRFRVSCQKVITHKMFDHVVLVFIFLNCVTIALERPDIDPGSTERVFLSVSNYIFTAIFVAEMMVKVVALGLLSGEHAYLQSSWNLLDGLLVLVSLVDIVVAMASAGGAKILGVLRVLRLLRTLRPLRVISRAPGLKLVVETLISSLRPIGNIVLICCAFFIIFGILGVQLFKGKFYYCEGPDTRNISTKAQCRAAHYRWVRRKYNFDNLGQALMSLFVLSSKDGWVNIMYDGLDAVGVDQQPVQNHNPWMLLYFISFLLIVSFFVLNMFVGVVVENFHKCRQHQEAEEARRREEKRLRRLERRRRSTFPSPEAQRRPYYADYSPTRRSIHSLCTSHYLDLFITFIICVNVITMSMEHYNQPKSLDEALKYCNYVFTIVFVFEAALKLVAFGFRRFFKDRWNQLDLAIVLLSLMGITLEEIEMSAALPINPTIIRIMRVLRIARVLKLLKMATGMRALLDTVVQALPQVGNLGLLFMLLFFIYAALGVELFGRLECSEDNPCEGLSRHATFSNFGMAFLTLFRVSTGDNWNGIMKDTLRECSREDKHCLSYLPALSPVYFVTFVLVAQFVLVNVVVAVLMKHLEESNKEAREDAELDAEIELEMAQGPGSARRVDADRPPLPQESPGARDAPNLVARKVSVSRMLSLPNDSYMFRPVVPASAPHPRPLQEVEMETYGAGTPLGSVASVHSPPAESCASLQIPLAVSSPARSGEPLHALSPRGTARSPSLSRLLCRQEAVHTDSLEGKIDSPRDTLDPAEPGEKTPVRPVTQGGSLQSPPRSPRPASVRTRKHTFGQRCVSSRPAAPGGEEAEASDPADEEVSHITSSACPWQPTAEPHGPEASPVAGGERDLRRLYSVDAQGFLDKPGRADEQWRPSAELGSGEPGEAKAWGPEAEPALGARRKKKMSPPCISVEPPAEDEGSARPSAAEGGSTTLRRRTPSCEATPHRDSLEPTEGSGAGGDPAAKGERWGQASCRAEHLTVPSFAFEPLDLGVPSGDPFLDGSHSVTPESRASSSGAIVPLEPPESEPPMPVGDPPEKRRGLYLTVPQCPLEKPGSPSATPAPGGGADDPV
CYP2C19 activ – human CYP2C19 activators, primary screen, biochemical, luminescence; Cytochrome P450 2C19 (Homo sapiens), P33261; recombinant CYP2C19, luciferin-H EGE luminescence; hits give high values; 0 = fully inhibited enzyme, 1 = untreated enzyme; activation factor at 5 µM; 96,000 tested, under 10 active; AID 1025, 2008;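 active means activation factor of at least 2 at 5 µM in the primary screen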;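 further: 0 = wells with 2.5 mM tranylcypromine and 1 = vehicle-only wells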
CYP2C9 inhib – blockers of cytochrome P450 2C9 activity – biochemical, luminescence, ADME assay, primary screen | P11712 | CYP2C9 Supersomes, luciferin-H conversion | inhibition, % at 5 µM | actives 20% (n = 96,000) | AID 777, 2007;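 active means blocking of liver enzyme CYP2C9 beyond about 50% at 5 µM, limit read from the data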
* = called active by the depositor; . = no result shown. Hits are enriched below; roughly 27% of the tested compounds scored in any of these assays.

SMILES	CYP2C9 act	CYP2C19 inhib	Cav3 T inh	CYP2C19 activ	CYP2C9 inhib
COc1ccccc1CNS(=O)(=O)c1cc(C)ccc1OC	1.6	90*	-0.36	0.1	-61
O=C(CC(NS(=O)(=O)c1ccc(Cl)cc1)c1ccco1)N1CCc2ccccc21 (stereo unspecified)	1	12	-4.3*	0.9	-2
CCn1c(NC(=O)c2cccs2)c(-c2cccs2)c(=O)c2ccccc21	0.1	10	0.029	0.9	93*
Cc1ccccc1NC(=O)N(CCc1nc2ccccc2[nH]1)Cc1ccccc1	.	.	-4*	.	.
Cc1cc(S(=O)(=O)Nc2ccc(F)cc2)c(C)s1	0.5	84*	-0.52	0.2	51*
CS(=O)(=O)N1CCN(C2CCN(Cc3ccccc3)CC2)CC1	1.2	-9	0.68	1.1	-15
CCOC(=O)c1[nH]c(C)c(C(=O)N2CCOCC2)c1C	1	3	0.1	1	5
CCOC(=O)C1=C(N)Oc2ccc3ccccc3c2C1c1cccnc1 (stereo unspecified)	.	.	-0.84	.	.
COc1cc(-c2nc(S(=O)(=O)c3ccc(Cl)cc3)c(N3CCOCC3)o2)cc(OC)c1OC	0.4	22	-0.0061	0.8	62*
COc1cc(CNCCc2c[nH]c3ccccc23)ccc1OCc1ccc(F)cc1	0.5	63*	-0.71	0.4	47
COCc1nnc(SCC(=O)Nc2cccc(Cl)c2C)n1-c1ccccc1	0.8	84*	-1.3	0.2	18
Cc1ccc(N2C(=O)c3n[nH]c(C)c3C2c2ccccn2)cc1 (stereo unspecified)	0.8	17	.	0.8	18
Cc1ccc(NC(=O)c2ccc3c(c2)OCCO3)cc1	0.9	7	-0.61	0.9	14
CC(Sc1nnnn1-c1ccccc1)C(=O)Nc1ccc(Cl)cn1 (stereo unspecified)	0.2	87*	-5.1*	0.1	80*
COCCN1C(=O)N[C@@H](c2ccco2)C(C(=O)OC)=C1C	.	.	1	.	.
Cc1cccc(NC(=O)Nc2ccc(C#N)cc2)n1	0.7	4	0.61	1	27
O=C(Nc1cccc(Cl)c1)c1ccc(-n2cncn2)c([N+](=O)[O-])c1	0	100*	-0.49	0	100*
c1ccc2c(c1)OCC(c1csc3ncnc(N4CCOCC4)c13)O2 (stereo unspecified)	0.5	78*	0.19	0.2	50*
Cc1cc(S(=O)(=O)Nc2c(C(=O)O)[nH]c3ccccc23)ccc1F	0.2	92*	-0.48	0.1	79*
Cc1cc(NC(=O)c2cc(-c3ccncc3)nc3c(C)cccc23)no1	0	90*	-2.3	0.1	97*
O=c1c(Cl)c(N/N=C/c2ccc(Br)cc2)cnn1-c1ccccc1	0.9	-1	.	1	12
CCOC(=O)c1nc(N2CCN(C(=O)OCC)CC2)c2c3c(sc2n1)CCCC3	0.4	62*	0.1	0.4	60*
Cc1cc(C)c2cc(C#N)c(SCC(=O)NCc3ccco3)nc2c1	0.3	29	0.68	0.7	71*
COc1ccccc1NC(=O)CSc1nnc(-c2ccco2)n1Cc1ccco1	0.2	83*	-0.15	0.2	77*
O=C(CCn1c(=O)sc2ccccc21)NCCCn1ccnc1	.	.	0.36	.	.
SMILES	CYP2C9 act	CYP2C19 inhib	Cav3 T inh	CYP2C19 activ	CYP2C9 inhib
CCC(OC(=O)CC1Sc2ccccc2NC1=O)C(=O)NCC1CCCO1 (stereo unspecified)	0.6	30	-0.016	0.7	39
CCOc1ccccc1-c1nnc(SCC(=O)Nc2ccccc2)o1	2.4*	41	-2.3	0.6	-138
N#Cc1c(Oc2ccc3ccccc3c2)sc(C(=O)c2ccccc2)c1N	0.7	1	-3.1	1	26
Cc1cc2sc(C(=O)O)c(C)c2s1	.	.	-0.042	.	.
COc1ccccc1-c1nc(C#N)c(N2CCN(C(c3ccccc3)c3ccccc3)CC2)o1	0.8	14	0.079	0.9	22
CCc1ncc(C)nc1CC	.	.	-0.29	.	.
O=C(c1ccc2c(c1)OCO2)N1CCCC1	1	-6	0.48	1.1	-4
Cc1nn(Cc2ccc(Cl)cc2Cl)c(C)c1NC(=O)NC12CC3CC(CC(C3)C1)C2	0.8	1	-4.2*	1	18
O=C(c1csc2c1CCCC2)N1CCN(c2ccc(F)cc2)CC1	.	.	-2.5	.	.
COC(=O)C(CCSC)NC(=O)c1cccc([N+](=O)[O-])c1 (stereo unspecified)	0.9	25	0.71	0.8	10
O=C(NCc1ccc2c(c1)OCO2)c1cccc(C(=O)NCc2ccc3c(c2)OCO3)c1	0.9	8	-1	0.9	11
CSc1ccccc1NC(=O)c1ccccc1N(Cc1ccccc1)S(C)(=O)=O	0.4	43	-4.9	0.6	59*
CCCOc1ccc(Cc2nn[nH]n2)cc1	0.7	51*	0.1	0.5	25
CC(C)(C)NC(=O)CSC(=Nc1ccc(F)cc1)NC#N	0.6	72*	0.27	0.3	41
CC1CCN(C(=O)CSc2nc(N)cc(N)n2)CC1	1	2	-0.8	1	0
O=C(NCc1n[nH]c(=S)n1-c1ccc(F)cc1)c1ccco1	1.1	20	0.39	0.8	-7
CC1(C)SC(=S)N(/N=C/c2ccc(O)cc2)C1N(O)C(=O)Nc1ccc([N+](=O)[O-])cc1 (stereo unspecified)	0.3	27	-2.7	0.7	66*
CC(C)(C)c1ccc(NC(=O)COc2ccc(-n3ccnc3)cc2)cc1	0	99*	0.0092	0	99*
CCSC1=N/C(=C\c2ccc(C(=O)O)cc2)C(=O)S1	1	6	-0.19	0.9	2
COC(=O)C1=C(N)Oc2cc(C)n(CC3CCCO3)c(=O)c2C1c1ccccc1 (stereo unspecified)	0.8	10	-0.15	0.9	22
Cc1c(C(=O)NCc2ccc3c(c2)OCO3)oc2ccc(S(=O)(=O)N3CCCCC3)cc12	0.4	13	-1.8	0.9	59*
O=C(Oc1ccccc1)c1ccc2nsnc2c1	.	.	-1.7	.	.
CCn1c(-c2ccco2)nc2ccccc21	1.3	13	0.42	0.9	-29
COc1ccc(CCNC(=O)CC2Nc3ccccc3NC2=O)cc1OC (stereo unspecified)	0.7	21	-0.36	0.8	27
COC(=O)CSc1nnc(-c2cccs2)n1-c1ccc(Cl)cc1	0.6	81*	-0.27	0.2	44
